In PubChem BioAssay (NCI):
Compounds without any hit were thinned out: in the full panel of roughly 83,000, 20% have a hit.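 Method: cells in 96-well plates; compound added at one concentration; 48 h incubation; percent growth measured; values under 10 scored active.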 Active and inactive are the calls of the source.

How the values were obtained:
Test in all cases: NCI-60 one-dose screen, 48 h (100 = growth as untreated, 0 = no growth, -100 = all killed)
Details in all cases: 10 µM unless noted
[1] = tested on: DU-145 prostate
[2] = tested on: K-562 leukemia
[3] = tested on: MALME-3M melanoma
[4] = tested on: MDA-MB-231 breast
[5] = tested on: RXF 393 renal
[6] = tested on: SF-268 CNS
[7] = tested on: SF-295 CNS
[8] = tested on: SF-539 CNS
[9] = tested on: UACC-257 melanoma
[10] = tested on: M14 melanoma
[11] = tested on: HCT-15 colon
[12] = tested on: HT29 colon
[13] = tested on: SNB-19 CNS
[14] = tested on: U251 CNS
[15] = tested on: PC-3 prostate
[16] = tested on: SK-MEL-5 melanoma
[17] = tested on: UACC-62 melanoma
[18] = tested on: LOX IMVI melanoma
[19] = tested on: SK-MEL-28 melanoma
[20] = tested on: SNB-75 CNS

Measured: growth

Cl.[Pt].[c-]1ccccc1-c1ccccn1.c1ccc(P(c2ccccc2)C([PH+](c2ccccc2)c2ccccc2)[PH+](c2ccccc2)c2ccccc2)cc1
inactive: [1] 24.1% | [2] 11% | [5] 11.3% | [6] 27.6% | [9] 15.5% | [10] 19.2% | [12] 10.4% | [13] 27.6% | [14] 10.7% | [17] 16.8% | [18] 12.1% | [19] 34%
active: [3] -9.83% | [4] -8.43% | [7] 7.09% | [8] 8.54% | [11] 7.95% | [15] 9.46% | [16] -87.3%

Nc1ccc(CCCCc2ccccc2)c(Cl)c1
inactive: [1] 103% | [2] 90.1% | [3] 106% | [4] 91.2% | [5] 90.3% | [6] 83% | [7] 104% | [8] 91.2% | [9] 89% | [10] 103% | [11] 89% | [12] 96.3% | [13] 94.6% | [14] 77.7% | [15] 90.1% | [16] 96.4% | [17] 93.4% | [18] 99.2% | [19] 98.8%

N=C(N)c1ccc(-c2ccc(-c3ccc(Cl)cn3)s2)cc1
inactive: [1] 37.6% | [3] 77.9% | [5] 52% | [6] 79.8% | [8] 40.2% | [9] 94.2% | [13] 65.7% | [15] 56.3% | [16] 70.5% | [17] 89.7% | [19] 76.4%
active: [2] -9.89% | [4] -46.5% | [7] -41.4% | [10] 3.24% | [11] -46% | [12] 0.247% | [14] -24.7% | [18] -82.1%

O=C(Oc1ccc([N+](=O)[O-])cc1)c1ccc(CBr)cc1
inactive: [1] 107% | [2] 86.7% | [3] 97.9% | [4] 84.8% | [5] 114% | [6] 100% | [7] 103% | [8] 97% | [9] 92.6% | [10] 105% | [11] 76.9% | [12] 92.3% | [13] 91.5% | [14] 82.4% | [15] 87% | [16] 95.2% | [17] 82.2% | [19] 104%

CCCn1nc(-c2ccccc2)c2c(-c3ccccc3)onc2c1=O
inactive: [1] 104% | [2] 29.1% | [3] 96.5% | [4] 81.6% | [5] 90.2% | [6] 89.2% | [7] 74.3% | [8] 85% | [9] 112% | [10] 57.2% | [11] 61.8% | [12] 43.1% | [20] 53% | [13] 77.2% | [14] 72.9% | [15] 73% | [16] 79.7% | [19] 95.5%

CC(=O)Nc1nccs1
inactive: [1] 107% | [2] 110% | [3] 76.8% | [4] 103% | [5] 98.6% | [6] 99.9% | [7] 101% | [8] 97% | [9] 94.2% | [10] 112% | [11] 98% | [12] 101% | [13] 96.3% | [14] 98.9% | [15] 96.1% | [16] 101% | [17] 92.7% | [18] 94.8% | [19] 98.6%

CC(C)(C)CC(C)(C)Nc1c(-c2ccc(-c3ccccc3)cc2)nc2cnccn12
inactive: [1] 94.9% | [2] 62.7% | [3] 108% | [4] 90.6% | [5] 94.4% | [6] 81.5% | [7] 97.6% | [8] 90.5% | [9] 83.3% | [10] 89.2% | [11] 84.5% | [12] 30.5% | [13] 94.3% | [14] 59.7% | [15] 65.4% | [16] 101% | [17] 75.9% | [18] 97.2% | [19] 100%

CCN(CC)c1ccc(Nc2ccc(CC(=O)c3ccccc3)cc2)cc1
inactive: [1] 98.1% | [2] 82.3% | [3] 106% | [4] 75.7% | [5] 89.2% | [6] 87% | [7] 97.8% | [8] 89.4% | [9] 93.7% | [10] 87.6% | [11] 88.7% | [12] 75.8% | [20] 91.1% | [13] 80.8% | [14] 56.2% | [15] 39.9% | [16] 79.9% | [18] 91.3% | [19] 98.5%

Cc1cc(C(c2ccccc2)c2ccccc2)ccc1NS(=O)(=O)c1ccccc1
inactive: [1] 102% | [2] 65.1% | [3] 130% | [4] 88.5% | [5] 102% | [6] 85.9% | [7] 109% | [8] 98.4% | [9] 118% | [10] 108% | [11] 96.3% | [12] 89.3% | [13] 101% | [14] 94.6% | [15] 83.6% | [16] 94.8% | [17] 85.2% | [18] 87.7% | [19] 112%

COc1cc(-c2cccc([N+](=O)[O-])c2)c(-c2nc(-c3ccccc3)c(-c3ccccc3)n2C2CC2)cc1OC
inactive: [1] 87.1% | [2] 32.6% | [3] 74.2% | [4] 72.4% | [5] 69.1% | [6] 77% | [7] 42.7% | [8] 88.5% | [9] 56.8% | [10] 40% | [11] 56% | [12] 44.5% | [20] 67.7% | [13] 80.4% | [14] 67.3% | [15] 24% | [16] 52.5% | [18] 60.1% | [19] 87.2%

CC(C)(C)OC(=O)N1Cc2cc3ccccc3nc2C1CO (stereo unspecified)
inactive: [1] 98.6% | [2] 133% | [3] 120% | [4] 96.6% | [5] 66.5% | [6] 102% | [7] 92.8% | [8] 95.7% | [9] 19.1% | [10] 98.7% | [11] 118% | [12] 101% | [20] 76.8% | [13] 111% | [14] 103% | [16] 96.9% | [17] 100% | [18] 101% | [19] 101%

COC(=O)CCCNC(=O)C(=O)c1c(O)c(O)c(C(C)C)c2cc(C)c(-c3c(C)cc4c(C(C)C)c(O)c(O)c(C(=O)C(=O)NCCCC(=O)OC)c4c3O)c(O)c12
active: [1] -0.703% | [2] 6.26% | [4] -16.3% | [5] -6.97% | [6] 8.13% | [7] -7.03% | [8] -1.93% | [9] -21.5% | [10] -20.7% | [11] 1.55% | [12] -22.9% | [14] -62.4% | [16] -68.8% | [17] -35.6% | [18] -85.6%
inactive: [3] 19.7% | [13] 22.5% | [15] 21.4% | [19] 23.5%

CCCCCCN(CCCCCC)CC(O)c1cccc2ccc(Cl)cc12 (stereo unspecified)
inactive: [1] 61.8% | [2] 32.9% | [3] 65.6% | [4] 43.3% | [5] 24.1% | [6] 121% | [7] 42% | [8] 65.5% | [9] 74.4% | [10] 63.3% | [11] 53.4% | [12] 15.9% | [20] 116% | [14] 55.2% | [15] 37.1% | [16] 61.8% | [17] 51.4% | [18] 34.7% | [19] 87.9%

O=C1NN(C(=O)c2ccc(O)cc2)C(c2ccccc2)=N/C1=C\c1cn(-c2ccccc2)nc1-c1ccccc1
inactive: [1] 92% | [2] 93.7% | [3] 99% | [4] 106% | [5] 107% | [6] 96.8% | [7] 95% | [8] 89.1% | [9] 93.8% | [10] 96.2% | [11] 103% | [12] 95.1% | [20] 77.4% | [13] 92.5% | [14] 96.2% | [15] 104% | [16] 98.7% | [19] 101%

C#CC[C@H](N)C(=O)O
inactive: [1] 104% [20 µM] | [2] 96.8% [20 µM] | [3] 97% [20 µM] | [4] 99.1% [20 µM] | [5] 114% [20 µM] | [6] 99.8% [20 µM] | [7] 102% [20 µM] | [8] 96% [20 µM] | [9] 101% [20 µM] | [10] 100% [20 µM] | [11] 100% [20 µM] | [12] 98.7% [20 µM] | [20] 68% [20 µM] | [13] 93.1% [20 µM] | [14] 100% [20 µM] | [15] 102% [20 µM] | [16] 102% [20 µM] | [18] 94.7% [20 µM] | [19] 110% [20 µM]

COc1cc2ccccc2cc1C(=O)NC(=S)Nc1ccc(-c2nc3ccccc3[nH]2)cc1
inactive: [1] 56.1% | [2] 75.6% | [3] 48% | [4] 52.9% | [5] 86.2% | [6] 62% | [7] 80.5% | [8] 14.7% | [9] 98% | [10] 79.3% | [11] 78.5% | [12] 72.7% | [13] 86.6% | [14] 75.2% | [15] 90.6% | [16] 42.5% | [17] 93% | [18] 60.5% | [19] 90.1%
